The supplement of paper PMC10849652
The full data set covers some 7,900 targets. This sample favours those with a hit. About 0.6% of all pairs of compound and target were hits.

Legend:
Test in all cases: log2 fold change, soluble protein after heating vs DMSO (PISA); higher = thermal stabilisation; K562 cells, 10 uM, 30 min; active = over 0.2 and 3.5 SD of the protein, either way, in both replicates (recomputed)
[1] = compound: C1COCCN1CCN2C3=CC=CC=C3N=C2NC(=O)C4=CC(=CC=C4)[N+](=O)[O-] [IRAK-1-4 Inhibitor I]
How it was run: (§1)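 K562 cells (2×10^6 cells/mL) were treated with 10 μM compound for 30 min, and aliquots were heated for 3 min over 48°C-58°C. Pooled aliquots were extracted in PBS with 0.5% NP-40 at 4°C, and the supernatant after 21,000xg for 90 min was measured by TMTpro 16plex LC-MS/MS with channel sums equalised. Reported thermal stability, relative to control samples and from duplicates, is a log2 fold change.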

[2] = compound: C=CC(=O)N1CCC[C@@H](n2nc(-c3ccc(Oc4ccccc4)cc3)c3c(N)ncnc32)C1 [ibrutinib]
How it was run: as §1

[3] = compound: CC(=O)c1cnc2ccc(-c3cc(Cl)c(O)c(Cl)c3)nc2c1N[C@H]1CC[C@H](CN(C)C)CC1
How it was run: as §1

[4] = compound: CC(C)(C)Cn1c(N)nc2ccc(-c3[nH]c(C(C)(C)C)nc3-c3ccc(F)cc3)nc21 [ralimetinib]
How it was run: as §1

[5] = compound: CC(C)(O)CC(=O)NCCn1ccc2ncnc(Nc3ccc(Oc4cccc(C(F)(F)F)c4)c(Cl)c3)c21
How it was run: as §1

[6] = compound: CC(C)C1=C2N=C(C=C(N2N=C1)NCC3=CC=CC=C3)NCCCCCCN
How it was run: as §1

[7] = compound: CC(C)C[C@@H](C=O)NC(=O)[C@H](CC(C)C)NC(=O)[C@H](CC(C)C)NC(=O)OCc1ccccc1
How it was run: as §1

[8] = compound: CC(C)N(C[C@H]1O[C@@H](n2cnc3c(N)ncnc32)[C@H](O)[C@@H]1O)[C@H]1C[C@@H](CCc2nc3cc(C(C)(C)C)ccc3[nH]2)C1 [pinometostat]
How it was run: as §1

[9] = compound: CC1=C(C(CC(=O)N1)C2=CC=C(C=C2)C(F)(F)F)C(=O)NC3=C(C=C4C(=C3)C=NN4)F
How it was run: as §1

[10] = compound: CC1=C(C2=C(C=C1)C(=O)C3=CC=CC=C3N2CCCN)C
How it was run: as §1

Measured: log2 fold change

TUBA4A (UniProt P68366)
Chain of UniProt P68366 (P68366 whole entry, looked up): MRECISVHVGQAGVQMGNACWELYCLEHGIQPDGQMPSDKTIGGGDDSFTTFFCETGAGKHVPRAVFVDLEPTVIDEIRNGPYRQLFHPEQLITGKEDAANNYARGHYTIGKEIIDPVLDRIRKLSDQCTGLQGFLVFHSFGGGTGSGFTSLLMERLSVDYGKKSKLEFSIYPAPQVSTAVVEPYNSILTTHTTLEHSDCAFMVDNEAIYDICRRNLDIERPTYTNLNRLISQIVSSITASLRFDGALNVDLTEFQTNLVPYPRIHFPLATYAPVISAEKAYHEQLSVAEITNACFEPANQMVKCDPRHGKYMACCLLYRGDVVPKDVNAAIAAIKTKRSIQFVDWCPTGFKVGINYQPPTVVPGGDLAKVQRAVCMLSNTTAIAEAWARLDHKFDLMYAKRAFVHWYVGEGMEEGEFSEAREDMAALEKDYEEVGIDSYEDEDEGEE
inactive: [1] 0.039 | [2] 0.01 | [3] 0.001 | [4] -0.044 | [5] -0.032 | [6] 0 | [7] 0.016 | [8] -0.039 | [9] -0.014 | [10] 0.011

USP34 (UniProt Q70CQ2)
inactive: [1] 0.005 | [2] -0.091 | [3] -0.033 | [4] -0.017 | [5] -0.14 | [6] -0.114 | [7] -0.016 | [8] 0.079 | [9] -0.04 | [10] -0.176

UFL1 (UniProt O94874)
Chain of UniProt O94874 (O94874 whole entry, looked up): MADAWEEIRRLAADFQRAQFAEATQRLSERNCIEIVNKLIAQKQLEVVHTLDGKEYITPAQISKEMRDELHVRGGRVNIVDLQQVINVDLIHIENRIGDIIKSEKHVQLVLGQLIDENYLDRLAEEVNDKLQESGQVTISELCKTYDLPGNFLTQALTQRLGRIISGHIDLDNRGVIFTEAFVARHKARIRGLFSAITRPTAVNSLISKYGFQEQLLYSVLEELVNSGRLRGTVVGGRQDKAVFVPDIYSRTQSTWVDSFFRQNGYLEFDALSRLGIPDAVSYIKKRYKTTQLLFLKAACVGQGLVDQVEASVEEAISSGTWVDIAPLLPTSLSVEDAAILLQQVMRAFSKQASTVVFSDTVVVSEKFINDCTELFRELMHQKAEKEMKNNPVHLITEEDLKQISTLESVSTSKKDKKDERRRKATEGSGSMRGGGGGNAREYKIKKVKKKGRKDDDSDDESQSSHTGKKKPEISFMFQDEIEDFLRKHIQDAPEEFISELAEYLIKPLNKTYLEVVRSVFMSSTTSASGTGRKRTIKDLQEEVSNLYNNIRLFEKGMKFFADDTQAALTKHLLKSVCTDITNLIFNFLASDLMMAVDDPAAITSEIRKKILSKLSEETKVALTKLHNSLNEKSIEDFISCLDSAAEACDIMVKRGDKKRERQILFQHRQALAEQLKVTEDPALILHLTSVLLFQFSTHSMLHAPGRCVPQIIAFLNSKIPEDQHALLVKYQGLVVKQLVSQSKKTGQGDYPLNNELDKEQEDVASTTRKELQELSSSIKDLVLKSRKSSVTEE
inactive: [1] -0.048 | [2] -0.037 | [3] -0.022 | [4] 0.073 | [5] -0.055 | [6] -0.142 | [7] 0.015 | [8] 0.042 | [9] -0.017 | [10] 0.026

VARS2, A0A0G2JL52
inactive: [1] 0.012 | [2] 0.014 | [3] -0.03 | [4] 0.064 | [5] -0.074 | [6] -0.177 | [7] 0.025 | [8] -0.014 | [9] 0.003 | [10] 0.082

VTA1 (UniProt Q9NP79)
Chain of UniProt Q9NP79 (Q9NP79 whole entry, looked up): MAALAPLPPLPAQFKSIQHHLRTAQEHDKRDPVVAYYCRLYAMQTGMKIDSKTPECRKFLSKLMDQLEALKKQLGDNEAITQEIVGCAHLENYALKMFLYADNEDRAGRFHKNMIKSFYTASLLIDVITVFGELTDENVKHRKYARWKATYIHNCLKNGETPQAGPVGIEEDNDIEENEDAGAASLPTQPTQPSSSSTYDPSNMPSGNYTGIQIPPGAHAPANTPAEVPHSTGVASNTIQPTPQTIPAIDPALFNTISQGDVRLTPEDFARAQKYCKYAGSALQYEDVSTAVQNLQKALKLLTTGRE
inactive: [1] -0.02 | [2] -0.001 | [3] -0.013 | [4] -0.009 | [5] -0.074 | [6] -0.12 | [7] -0.007 | [8] -0.041 | [9] 0.012 | [10] 0.068

TRAPPC11 (UniProt Q7Z392)
Chain of UniProt Q7Z392 (Q7Z392 whole entry, looked up): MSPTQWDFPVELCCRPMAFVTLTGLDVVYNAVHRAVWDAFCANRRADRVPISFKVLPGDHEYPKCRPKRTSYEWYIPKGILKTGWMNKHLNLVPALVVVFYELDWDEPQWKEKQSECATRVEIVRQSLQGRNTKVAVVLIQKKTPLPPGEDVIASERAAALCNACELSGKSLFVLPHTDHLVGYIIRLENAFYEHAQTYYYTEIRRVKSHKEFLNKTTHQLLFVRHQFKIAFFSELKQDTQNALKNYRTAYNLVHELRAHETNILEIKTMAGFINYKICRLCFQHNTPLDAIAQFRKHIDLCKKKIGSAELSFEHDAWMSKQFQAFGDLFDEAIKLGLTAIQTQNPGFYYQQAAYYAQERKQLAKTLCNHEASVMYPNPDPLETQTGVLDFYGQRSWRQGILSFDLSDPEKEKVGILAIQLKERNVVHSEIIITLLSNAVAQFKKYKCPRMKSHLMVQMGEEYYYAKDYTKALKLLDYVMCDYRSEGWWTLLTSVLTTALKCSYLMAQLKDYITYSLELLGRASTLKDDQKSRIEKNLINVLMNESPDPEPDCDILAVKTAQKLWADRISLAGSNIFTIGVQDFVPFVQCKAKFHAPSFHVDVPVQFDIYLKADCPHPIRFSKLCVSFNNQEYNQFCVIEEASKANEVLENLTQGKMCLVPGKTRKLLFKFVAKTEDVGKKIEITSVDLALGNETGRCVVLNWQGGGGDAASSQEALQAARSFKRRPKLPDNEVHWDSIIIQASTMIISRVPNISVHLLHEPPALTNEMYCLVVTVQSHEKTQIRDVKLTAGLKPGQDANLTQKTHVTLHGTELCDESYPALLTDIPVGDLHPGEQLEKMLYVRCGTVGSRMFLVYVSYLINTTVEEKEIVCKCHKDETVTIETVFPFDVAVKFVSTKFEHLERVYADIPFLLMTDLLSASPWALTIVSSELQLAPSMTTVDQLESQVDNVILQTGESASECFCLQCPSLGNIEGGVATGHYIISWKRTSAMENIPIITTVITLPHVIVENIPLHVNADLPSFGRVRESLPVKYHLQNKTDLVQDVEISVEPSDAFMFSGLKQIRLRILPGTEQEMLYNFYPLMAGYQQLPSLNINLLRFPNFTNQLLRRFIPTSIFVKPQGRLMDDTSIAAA
inactive: [1] -0.007 | [2] 0.001 | [3] -0.048 | [4] 0.034 | [5] -0.063 | [6] -0.064 | [7] 0.012 | [8] 0.032 | [9] -0.048 | [10] 0.028

VRK1 (UniProt Q99986)
active: [10] 0.433
inactive: [1] -0.041 | [2] 0.032 | [3] 0.338 | [4] -0.033 | [5] -0.32 | [6] -0.013 | [7] 0.055 | [8] -0.008 | [9] -0.027

TRAPPC3 (UniProt O43617)
Chain of UniProt O43617 (O43617 whole entry, looked up): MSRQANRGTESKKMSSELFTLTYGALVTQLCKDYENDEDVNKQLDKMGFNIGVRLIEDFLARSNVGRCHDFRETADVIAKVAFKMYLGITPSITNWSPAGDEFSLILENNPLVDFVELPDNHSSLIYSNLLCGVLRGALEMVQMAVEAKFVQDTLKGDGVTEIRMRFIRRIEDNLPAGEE
inactive: [1] 0.03 | [2] -0.032 | [3] -0.056 | [4] -0.083 | [5] -0.033 | [6] -0.105 | [7] 0.001 | [8] -0.029 | [9] 0.031 | [10] 0.008

TMEM41A (UniProt Q96HV5)
Chain of UniProt Q96HV5 (Q96HV5 whole entry, looked up): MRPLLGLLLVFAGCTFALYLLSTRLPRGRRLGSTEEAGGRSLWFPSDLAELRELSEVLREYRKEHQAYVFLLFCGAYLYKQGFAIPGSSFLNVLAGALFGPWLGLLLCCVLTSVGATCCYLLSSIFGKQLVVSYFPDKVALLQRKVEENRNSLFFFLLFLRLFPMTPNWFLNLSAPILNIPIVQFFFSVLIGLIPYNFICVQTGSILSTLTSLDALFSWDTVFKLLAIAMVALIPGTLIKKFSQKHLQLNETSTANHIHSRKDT
inactive: [1] -0.022 | [2] -0.007 | [3] -0.04 | [4] 0.033 | [5] 0.022 | [6] 0.043 | [7] -0.079 | [8] -0.06 | [9] 0.035 | [10] 0.151

TXNL1 (UniProt O43396)
Chain of UniProt O43396 (O43396 whole entry, looked up): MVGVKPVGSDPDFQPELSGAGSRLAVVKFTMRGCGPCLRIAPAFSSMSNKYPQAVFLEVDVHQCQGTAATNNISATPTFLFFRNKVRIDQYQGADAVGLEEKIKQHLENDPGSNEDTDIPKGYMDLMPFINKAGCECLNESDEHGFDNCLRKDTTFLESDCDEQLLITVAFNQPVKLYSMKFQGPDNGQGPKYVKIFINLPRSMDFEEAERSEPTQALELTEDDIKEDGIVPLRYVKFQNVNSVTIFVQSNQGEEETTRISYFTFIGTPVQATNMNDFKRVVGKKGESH
inactive: [1] -0.035 | [2] -0.014 | [3] -0.001 | [4] -0.003 | [5] -0.03 | [6] -0.052 | [8] -0.029 | [9] -0.027 | [10] 0.038
active: [7] 0.278

TMEM70 (UniProt Q9BUB7)
inactive: [1] 0.07 | [2] 0.068 | [3] -0.034 | [4] -0.044 | [5] -0.095 | [6] 0.13 | [7] 0.028 | [8] 0.019 | [9] -0.034 | [10] 0.086

UFD1 isoform 1 (UniProt Q92890)
Chain of UniProt Q92890 (Q92890 whole entry, looked up): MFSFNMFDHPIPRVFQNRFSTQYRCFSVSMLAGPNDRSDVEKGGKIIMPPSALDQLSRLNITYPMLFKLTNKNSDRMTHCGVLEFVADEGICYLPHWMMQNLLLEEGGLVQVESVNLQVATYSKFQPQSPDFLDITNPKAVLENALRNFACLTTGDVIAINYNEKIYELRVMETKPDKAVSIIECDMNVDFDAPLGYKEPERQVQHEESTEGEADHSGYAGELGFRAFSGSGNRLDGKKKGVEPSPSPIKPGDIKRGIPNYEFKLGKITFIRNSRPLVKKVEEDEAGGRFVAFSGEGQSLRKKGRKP
inactive: [1] 0.025 | [2] -0.018 | [3] -0.005 | [4] 0 | [5] -0.04 | [6] 0.04 | [7] 0.021 | [8] -0.04 | [9] -0.016 | [10] 0

VPS51 (UniProt Q9UID3)
Chain of UniProt Q9UID3 (Q9UID3 whole entry, looked up): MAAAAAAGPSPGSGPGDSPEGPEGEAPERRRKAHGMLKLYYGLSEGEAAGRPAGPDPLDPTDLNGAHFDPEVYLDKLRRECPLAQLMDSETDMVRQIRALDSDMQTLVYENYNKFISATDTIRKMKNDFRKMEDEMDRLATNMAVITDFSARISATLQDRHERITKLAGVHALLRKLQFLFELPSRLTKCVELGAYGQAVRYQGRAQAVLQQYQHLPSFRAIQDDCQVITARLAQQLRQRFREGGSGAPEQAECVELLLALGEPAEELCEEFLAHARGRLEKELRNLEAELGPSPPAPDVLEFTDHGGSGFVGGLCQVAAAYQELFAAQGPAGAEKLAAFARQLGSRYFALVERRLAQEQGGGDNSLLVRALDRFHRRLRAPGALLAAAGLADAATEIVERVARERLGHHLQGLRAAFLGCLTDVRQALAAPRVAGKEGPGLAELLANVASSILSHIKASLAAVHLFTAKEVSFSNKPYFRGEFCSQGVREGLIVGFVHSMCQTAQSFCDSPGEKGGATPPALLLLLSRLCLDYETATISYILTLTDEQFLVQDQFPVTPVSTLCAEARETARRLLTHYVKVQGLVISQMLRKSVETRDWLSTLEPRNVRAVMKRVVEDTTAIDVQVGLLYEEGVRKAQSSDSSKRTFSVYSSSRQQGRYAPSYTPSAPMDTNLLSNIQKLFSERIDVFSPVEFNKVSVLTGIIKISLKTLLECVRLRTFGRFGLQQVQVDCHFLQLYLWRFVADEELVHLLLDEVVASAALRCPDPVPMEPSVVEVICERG
inactive: [1] 0.016 | [2] -0.015 | [3] 0.009 | [4] 0.024 | [5] -0.042 | [6] -0.115 | [7] 0.001 | [8] 0.05 | [9] 0.033 | [10] 0.105

WDR62 isoform 4 (UniProt O43379)
active: [3] -0.579
inactive: [1] 0.085 | [2] -0.069 | [4] 0.003 | [5] -0.003 | [6] -0.085 | [7] 0.042 | [8] 0.062 | [9] 0.063 | [10] -0.176

TMEM161A (UniProt Q9NX61)
Chain of UniProt Q9NX61 (Q9NX61 whole entry, looked up): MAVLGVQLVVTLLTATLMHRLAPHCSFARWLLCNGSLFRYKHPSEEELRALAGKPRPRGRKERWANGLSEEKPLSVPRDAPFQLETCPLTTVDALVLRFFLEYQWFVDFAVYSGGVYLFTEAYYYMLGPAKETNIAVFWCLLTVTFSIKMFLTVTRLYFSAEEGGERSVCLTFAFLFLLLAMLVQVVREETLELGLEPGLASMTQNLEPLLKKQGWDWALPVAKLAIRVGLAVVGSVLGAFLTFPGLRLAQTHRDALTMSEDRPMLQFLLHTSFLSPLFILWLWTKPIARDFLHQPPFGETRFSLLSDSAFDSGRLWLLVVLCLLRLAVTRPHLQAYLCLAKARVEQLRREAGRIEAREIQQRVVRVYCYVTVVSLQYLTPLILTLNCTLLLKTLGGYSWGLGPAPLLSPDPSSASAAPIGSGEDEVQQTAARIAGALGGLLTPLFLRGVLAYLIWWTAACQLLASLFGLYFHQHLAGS
inactive: [1] 0.03 | [2] -0.015 | [3] 0.045 | [4] -0.059 | [5] -0.17 | [7] -0.045 | [8] 0.121 | [9] -0.076 | [10] 0.071
active: [6] -0.395
